Measured values published in PubChem BioAssay AID2284357 (EPA ToxCast).
Records with an inconclusive call do not appear. The source made the active and inactive calls. The calls were made as follows: active = hit-call score of the fitted dose curve at least 0.9, where 1 is the maximum; inconclusive = response in the unintended direction; inactive = score below 0.9.

What follows are compounds tested on zebrafish Androgen Receptor (AR), gene 100005148 (assay: ATG_zfAR_EcoTox2: Attagene TRANS-FACTORIAL EcoTox-2 HepG2 Assay for zebrafish Androgen Receptor (AR)).
Method: ATG_EcoTox2 is a cell-based, multiplexed assay created by modifying the existing Attagene TRANS-FACTORIAL system to include a panel of nuclear receptors from some or all the following species: human (Homo sapiens), african clawed frog (Xenopus laevis), rainbow trout (Oncorhynchus mykiss), japanese medaka (Oryzias latipes), and zebrafish (Danio rerio). The ECOTOX2-FACTORIAL format uses HepG2, a human liver cell line, with measurements taken at 24 hours after chemical dosing in a 24-well plate. ATG_zfAR_EcoTox2 is one of 29 assay components calculated in the ATG_EcoTox2 assay. It is designed to make measurements of mRNA induction, a form of inducible reporter, as detected with fluorescence intensity signals by Reverse transcription polymerase chain reaction (RT-PCR) and Capillary electrophoresis technology.The assay endpoint ATG_zfAR_EcoTox2 was analyzed in the positive analysis fitting direction relative to DMSO as the negative control and baseline of activity. Using a type of inducible reporter, measures of mRNA for gain-of-signal activity can be used to understand the reporter gene at the transcription factor-level as they relate to the gene AR. Furthermore, this assay endpoint can be referred to as a primary readout, because this assay has produced multiple assay endpoints where this one serves a reporter gene function. To generalize the intended target to other relatable targets, this assay endpoint is annotated to the nuclear receptor intended target family, where the subfamily is steroidal.
Human liver HepG2 cells are transiently transfected with multiple reporter transcription units (MRTUs) in 6-well plates using FuGene 6 reagent (Roche; 3 ml FuGene/1 mg DNA). The MRTU constructs are regulated by a cis-regulating element (promoter). Each RTU expresses a GAL4-UAS that regulates the transcription of a nearby target reporter gene sequence. A major difference between the CIS and TRANS system is that in CIS activities of endogenous TFs are measured, whereas the TRANS assay evaluates changes in activities of exogenous, chimeric NR-Gal4 proteins. […] At the end of 24 hour incubation, total RNA was isolated using TriZol reagent (Invitrogen). The isolated RNA is then reverse-transcribed using oligo(dT) primer and Mo-MLV reverse transcriptase (Invitrogen) with DNAse I (Ambion) treatment for 30 min. The one-tenth of the produced cDNA was amplified by PCR using Taq DNA polymerase (Invitrogen) and two reporter sequence-specific primers. […] The fragments were purified using Qiaquick PCR columns (Qiagen), analyzed on an ABI 3130xL genetic analyzer (Applied Biosystems) with peak positions identified by using a set of X-rhodamine (ROX)-labeled MapMarker1000 molecular weight standards (BioVentures). […]

SMILES | outcome
O=S(=O)(O)C(F)(F)C(F)(F)C(F)(F)C(F)(F)C(F)(F)C(F)(F)F | inactive
O=P(Oc1ccccc1)(Oc1ccccc1)Oc1ccccc1 | inactive
O=C(O)C(F)(F)C(F)(F)C(F)(F)C(F)(F)C(F)(F)C(F)(F)C(F)(F)F | inactive
CCCCOCN(C(=O)CCl)c1c(CC)cccc1CC | inactive
